Records with an inconclusive call do not appear. Values without a mark were called inactive. Activity calls are given as the source filed them. The call rests on the fitted dose curve; in most records, active means well fitted curve in the direction sought with a large enough effect; inconclusive means small, poorly fitted or top-dose-only effect, or another doubt; inactive means no such curve, though single readings can be large; an effect the other way counts as inactive or inconclusive.

Experiment [1] concerns the target Cellular tumor antigen p53 (Homo sapiens) (UniProt P04637). In words: Primary qHTS for small molecule compounds that upregulate eGFP-tagged delta133p53alpha (in N-terminal) cells. (AID 2060322). Further: nearly all actives have a fitted effect of over 75% in size. Further: potency means the concentration at half of the fitted maximal effect.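 On activation: series mostly up to about 56 µM; 0% = DMSO vehicle and 100% = reference activator.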 The note with it: NCI-H358 eGFP-delta133p53alpha fluorescence, 24 h; activation: hits give high values. An outline of the steps: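 NCI-H358 cells pre-induced 24 h with 10 ng/ml doxycycline to express N-terminal eGFP-delta133p53alpha, then dosed 24 h at 37C without doxycycline; fixed, Hoechst-stained, GFP intensity by laser scanning cytometry, normalized to DMSO (0%) and 57.5 uM 5-azacytidine (100%).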
For orientation: In qHTS, concentration-response curves come from the screen itself.

For experiment [2], the target named is Aldehyde dehydrogenase, mitochondrial (Homo sapiens) (UniProt P05091). Kind of experiment: qHTS for Inhibitors of the Aldehyde Dehydrogenase Family (ALDH2) Primary screen (AID 2061308).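 Further: plate controls were vehicle for no effect and reference inhibitor for full effect; nearly all actives have a fitted effect of over 55% in size.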
In experiment [3] the target is Retinaldehyde dehydrogenase 3 (Homo sapiens) (UniProt P47895). Kind of experiment: qHTS for Inhibitors of the Aldehyde Dehydrogenase Family (ALDH1A3) Primary screen (AID 2061315).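 Further: plate controls were DMSO vehicle for no effect and reference inhibitor for full effect.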

Sequence of Cellular tumor antigen p53 (Homo sapiens) (P04637 whole entry, looked up): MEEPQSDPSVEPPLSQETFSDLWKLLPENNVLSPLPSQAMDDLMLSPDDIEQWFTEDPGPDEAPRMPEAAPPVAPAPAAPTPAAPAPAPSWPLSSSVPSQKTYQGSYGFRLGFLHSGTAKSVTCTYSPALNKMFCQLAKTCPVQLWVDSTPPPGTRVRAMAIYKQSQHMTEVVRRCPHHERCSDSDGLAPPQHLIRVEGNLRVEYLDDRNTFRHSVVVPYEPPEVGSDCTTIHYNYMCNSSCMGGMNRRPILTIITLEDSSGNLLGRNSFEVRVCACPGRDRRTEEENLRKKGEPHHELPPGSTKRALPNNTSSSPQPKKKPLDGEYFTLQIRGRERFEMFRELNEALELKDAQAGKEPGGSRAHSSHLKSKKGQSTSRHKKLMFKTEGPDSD

With `Cc1onc(C(=O)N2CCN(C(c3ccc(Cl)cc3)c3ccc(Cl)cc3)CC2)c1[N+](=O)[O-]`, in experiment [1], the activation is 10.7%. For the same molecule, the Potency entry in experiment [2] and in experiment [3] was “inactive” throughout.

Regarding `C[C@]1(O)CC[C@@H]2C(C(=O)O)=CO[C@@H](O[C@@H]3O[C@H](CO)[C@@H](O)[C@H](O)[C@H]3O)[C@@H]21`, the activation in experiment [1] was -11.5%. In addition, the Potency result in experiment [2] and in experiment [3] was “inactive” each time.

Regarding `CC(=O)OC1C(O)/C(C)=C\C2C(OC(=O)c3ccccc3)C(C)CC2(OC(C)=O)C(OC(C)=O)C(C)/C=C/C(C)(C)C1OC(C)=O` (centres undefined), the activation in experiment [1] was -20.5%. Besides, the Potency entry in experiment [2] and in experiment [3] was “inactive” in each case.

In the case of `Cc1[nH]c2ccccc2c1CCNC(=O)c1ccccc1F`, in experiment [1], the activation is -0.477%. The Potency result in experiment [2] and in experiment [3] was “inactive” throughout.

For `C[C@@H]1O[C@@H](O[C@@H]2[C@@H](O)[C@H](O[C@@H]3[C@@H](O)[C@@H](O)[C@H](O[C@H]4[C@H](OC(=O)[C@]56CCC(C)(C)C[C@H]5C5=CCC7[C@@]8(C)C[C@H](O)[C@H](O[C@@H]9O[C@H](C(=O)O)[C@@H](O)[C@H](O)[C@H]9O)[C@@](C)(CO)C8[C@H](O)C[C@@]7(C)[C@]5(C)C[C@H]6O)O[C@@H](CO)[C@@H]4O)O[C@H]3C)OC[C@H]2O)[C@H](O)[C@H](O)[C@H]1O` (some centres undefined), the activation in experiment [1] was 12.2%. Moreover, the activity change, negative = inhibition in experiment [2] is 4.77% [at 11.2 µM]; in experiment [3], -9.03% [at 11.2 µM].

As to `CCCCCOc1ccc(C2SC(=O)NC2=O)cc1OCC` (centres undefined), the activation in experiment [1] is 2.33%. For the same molecule, the Potency result in experiment [2] and in experiment [3] was “inactive” each time.

With `CC1=C[C@H](O)[C@H]2C(C)(C)CCC[C@]2(C)[C@@]1(O)CO`, in experiment [1], the activation was -2.68%. Moreover, the Potency entry in experiment [2] and in experiment [3] was “inactive” throughout.

Consider `Nc1nc(-n2cc(C(=O)O)c(=O)c3cc(F)c(N4CC(O)C4)c(Cl)c32)c(F)cc1F`, for which the activation in experiment [1] was 13%. The Potency entry in experiment [2] and in experiment [3] was “inactive” throughout.

For `O=S(=O)(O)c1ccc(Nc2ncnc3c2ncn3[C@@H]2O[C@H](CO)[C@@H](O)[C@H]2O)cc1`, the activation in experiment [1] was -3%. Moreover, the Potency entry in experiment [2] and in experiment [3] was “inactive” throughout.

For `CCc1cc(CN2CC(C(=O)O)C2)sc1-c1noc(-c2ccc(Oc3ccccc3)cc2)n1`, the activation in experiment [1] was -2.39%. Also, the Potency result in experiment [2] and in experiment [3] was “inactive” each time.

Turning to `C[C@@H]1C(=O)O[C@H]2[C@H]1CC[C@@]1(C)C(=O)C=C[C@@](C)(O)[C@H]21`, in experiment [1], the activation was 15.2%. Moreover, the Potency result in experiment [2] and in experiment [3] was “inactive” throughout.

For `CC1CCC2(C)CCC3(C)C(=CCC4C5(C)CCC(O)C(C)(C(=O)O)C5CCC43C)C2C1C` (centres undefined), the activation in experiment [1] is 19.6%. For the same molecule, the Potency entry in experiment [2] and in experiment [3] was “inactive” in each case.

Take `CC(=O)OC1C=C(C(=O)O)C2(CO)CCC(C)C(C)(CCc3ccoc3)C2C1` (centres undefined): the activation in experiment [1] is -25.2%. The Potency result in experiment [2] and in experiment [3] was “inactive” each time.

With `O=C(/C=C/c1ccccc1)OC[C@]12O[C@H]1[C@@H](O)[C@@H]1C=CO[C@@H](O[C@@H]3O[C@H](CO)[C@@H](O)[C@H](O)[C@H]3O)[C@@H]12`, in experiment [1], the activation was 7.14%. In addition, the Potency entry in experiment [2] and in experiment [3] was “inactive” each time.

On to `CC(C)CC(=O)O[C@@H]1O[C@H](CO)[C@@H](O[C@H]2O[C@H](C)[C@@H](N[C@H]3C=C(CO)[C@@H](O[C@H]4O[C@H](CO)[C@@H](O[C@H]5O[C@H](CO)[C@@H](O[C@H]6O[C@H](CO)[C@@H](O)[C@H](O)[C@H]6O)[C@H](O)[C@H]5O)[C@H](O)[C@H]4O)[C@H](O)[C@H]3O)[C@H](O)[C@H]2O)[C@H](O)[C@H]1O`, for which the activation in experiment [1] was -13.7%. Further, the Potency entry in experiment [2] and in experiment [3] was “inactive” each time.

Consider `Nc1nc2c(c(=O)[nH]1)C[C@@H](CCc1ccc(C(=O)N[C@@H](CCC(=O)O)C(=O)O)cc1)CN2`, for which the activation in experiment [1] is 8.33%. The Potency result in experiment [2] and in experiment [3] was “inactive” each time.

As for `C=C1C[C@]23C[C@H]1CC[C@H]2[C@@]12CC[C@H](O)[C@@](C)(C(=O)O1)[C@H]2[C@@H]3C(=O)O`, the activation in experiment [1] was 5.34%. The Potency result in experiment [2] and in experiment [3] was “inactive” in each case.

Turning to `C=C1CC2C(C)(CCC(=O)O)C(C(C)(C)O)CCC2(C)C2C(=O)OC(C)(C(=O)OC)C(=O)C12C` (centres undefined), in experiment [1], the activation is 10.7%. Further, the Potency entry in experiment [2] and in experiment [3] was “inactive” each time.

For the molecule `Clc1ccc(Nc2nc3ccccc3c3nc(C4CCCCC4)[nH]c23)cc1Cl`, the activation in experiment [1] is 22%. Moreover, the Potency result in experiment [2] and in experiment [3] was “inactive” in each case.

As to `CC/C=C\CC1C(=O)C=CC1(CCCCCCCC(=O)O)OC(C)=O` (centres undefined), the activation in experiment [1] is -22.9%. In addition, the Potency result in experiment [2] and in experiment [3] was “inactive” throughout.

As to `C[C@H]1CC[C@H]2[C@@H](C=C[C@@](C)(O)[C@]2(C)C(=O)CCO)C1`, the activation in experiment [1] was -9.16%. Also, the Potency entry in experiment [2] and in experiment [3] was “inactive” each time.

`C=CC(=O)Nc1cc(Nc2nccc(-c3c[nH]c4ccccc34)n2)c(OC)cc1N(C)CCN(C)C`: in experiment [1], the Potency was 10.7 µM (active). For the same molecule, the Potency entry in experiment [2] and in experiment [3] was “inactive” each time.

In the case of `CC1=CC(=O)CC(C)(CO)C1(O)/C=C/C(C)O[C@@H]1O[C@H](CO)[C@@H](O)[C@H](O)[C@H]1O` (some centres undefined), the activation in experiment [1] was -9.82%. The Potency entry in experiment [2] and in experiment [3] was “inactive” throughout.

(Values after PubChem BioAssay (NCATS).)
